Screening results (PubChem)
Most compounds without a hit are left out; they make up all but 2.4% or so of the library.
D2 PAM-1 – HTS Assay for Positive Allosteric Modulators of the Human D2 Dopamine Receptor: Primary Screen for Potentiators | HEK293 T-REx D2, calcium flux, EC20 dopamine potentiation | potentiation, % at 10 µM | actives 0.34% (n = 340,000);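 active = potentiation over 3 SD above the plate norm, cut at about 30% in these data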; note: 0% is about no effect
Target sequence (P14416 whole entry, looked up): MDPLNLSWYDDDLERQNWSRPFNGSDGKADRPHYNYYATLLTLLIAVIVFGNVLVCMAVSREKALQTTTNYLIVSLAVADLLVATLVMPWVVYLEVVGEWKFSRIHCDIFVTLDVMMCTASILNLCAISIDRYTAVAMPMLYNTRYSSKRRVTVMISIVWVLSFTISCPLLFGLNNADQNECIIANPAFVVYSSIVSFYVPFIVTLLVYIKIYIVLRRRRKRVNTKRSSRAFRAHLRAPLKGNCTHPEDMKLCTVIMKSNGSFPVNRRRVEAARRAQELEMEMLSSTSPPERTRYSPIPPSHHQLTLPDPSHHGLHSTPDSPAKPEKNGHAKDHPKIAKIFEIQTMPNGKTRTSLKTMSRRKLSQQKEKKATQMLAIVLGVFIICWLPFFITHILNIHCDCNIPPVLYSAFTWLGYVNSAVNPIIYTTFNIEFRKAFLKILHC
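Potentiation of an EC20 dopamine calcium response measured kinetically over 180 s, after a preceding 180 s compound-only read flagging agonists. Cells: inducible Hek293 Trex D2 line, 4000/well, cultured overnight at 30 C before dye loading.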
D2 ag-1 – HTS Assay for Allosteric Agonists of the Human D2 Dopamine Receptor: Primary Screen for Agonists | D(2) dopamine receptor (Homo sapiens), P14416 | activation, % at 2 µM | actives 0.53% (n = 340,000) | AID 485358, 2010 | HEK293 T-REx D2 cells, calcium flux agonist mode;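 active = activation over 3 SD above normal in the single-dose calcium agonist read, cut at about 30% in these data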; note: 0% is about no effect
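Agonism scored from kinetic calcium signal (1 read/sec, 180 s) following compound pin transfer, after a 10 s baseline. Cells: HEK293 Trex line expressing inducible D2 receptor coupled to calcium, dye-loaded after overnight culture at 30 C.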
D2 antag – HTS Assay for Allosteric Antagonists of the Human D2 Dopamine Receptor: Primary Screen for Antagonists; D(2) dopamine receptor (Homo sapiens), P14416; HEK293 TREx D2 cells, calcium flux, dopamine EC80; inhibition, % at 10 µM; actives 2% (n = 340,000); in the data active = inhibition above about 30%; inactive = below that, where a call was filed; note: 0% is about no effect
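Tetracycline-induced HEK293 T-REx cells expressing D2 force-coupled to calcium signalling were dye-loaded, exposed to compound for 180 s, then challenged with an EC80 of dopamine; calcium flux was followed kinetically for a further 180 s.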
D2 PAM-2 – Beta-Arrestin HTS for Positive Allosteric Modulators of the Human D2 Dopamine Receptor: Potentiators; DiscoveRx D2 beta-arrestin cells, luminescence, 90 min; 100% = 57 uM dopamine signal; potentiation, % (no concentration beside the values); actives 0.23% (n = 360,000); AID 624464, 2012; in the data active = potentiation above about 50%; inconclusive = mostly about 30% to 49%
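D2 cells co-treated with compound plus 50 nM dopamine (EC20) for 90 min at 37 deg C to detect potentiation. Beta-arrestin recruitment was read as enzyme-fragment luminescence after 1 h at ambient temperature. Full response was set by 57 uM dopamine.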
D2 ag-2 – Beta-Arrestin HTS for Positive Allosteric Modulators of the Human D2 Dopamine Receptor: Agonists. actives 0.084% (n = 360,000). activation, % (concentration not given with the values). DiscoveRx PathHunter D2 beta-arrestin, luminescence, 90 min; 100% = 57 uM dopamine signal. D(2) dopamine receptor (Homo sapiens), P14416. AID 624465, 2012; in the data active = activation above about 40%; inconclusive = between about 15% and that limit
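DiscoveRx PathHunter D2 beta-arrestin cells (2,100/well) attached overnight, then compound-stimulated 90 min at 37 C in HBSS/10 mM HEPES/0.1% Tween-20 buffer; beta-galactosidase complementation read by luminescence after 1 h at ambient temperature. Dopamine 57 uM final (EC100) as control.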
An asterisk follows results filed as active; ? = inconclusive; . = no result shown; ! = a repeat was not active.

SMILES | D2 PAM-1 | D2 ag-1 | D2 antag | D2 PAM-2 | D2 ag-2
O=[N+]([O-])c1ccc(C2=NN(c3ccccc3)C(c3ccco3)C2)cc1 (centres undefined) | 3 | 56* | -3 | -6 | 0
Cc1cccc(-n2c(CNC(=O)c3ccc(S(=O)(=O)N4CCCC4)cc3)n[nH]c2=S)c1 | -1 | -1 | 12 | -8 | -2
O=C(Nc1ccc(NC(=O)C2CC2)nc1)c1cccnc1 | 2 | 1 | 38* | -15 | 0
CC(C)C(=O)Nc1cccc(C(=O)Nc2nnc(C(F)(F)F)s2)c1 | -1 | -1 | . | . | .
O=C(CCC(=O)Nc1ccc(F)cc1)N/N=C/c1ccccc1O | -7 | 0 | 34* | -20 | -2
Nc1c(C(=O)NCc2ccccc2)nnn1Cc1cccc(Br)c1 | 2 | -1 | . | . | .
Cc1cc(C)c[n+](-c2nc3ccccc3nc2C(=C=[N-])C#N)c1 | -2 | 1 | 34*! | -2 | -2
COc1ccc2c(c1)[nH]c1c(=O)n(Cc3ccccn3)cnc12 | 13 | -1 | 15 | 4 | 0
CC(=O)c1sc(N/N=C\c2ccc(Br)cc2)nc1C | 10 | 1 | 2 | 13 | 5
O=C(CN1C(=O)COc2ccccc21)NCCCN1CCN(Cc2ccccc2)CC1 | -16 | 1 | 10 | -18 | -1
COc1ccc2cc(-c3nc4ccc(C(=O)O)cc4[nH]3)c(=O)oc2c1 | 2 | 0 | . | . | .
NS(=O)(=O)c1ccc(CNC(=O)CCSCCC(=O)NCc2ccc(S(N)(=O)=O)cc2)cc1 | 0 | -2 | 33* | -7 | -2
O=C(CN(c1ccccc1)S(=O)(=O)c1ccc(Cl)cc1)Nc1cccnc1 | -33 | 1 | 34* | -11 | -3
O=C1c2cccc([N+](=O)[O-])c2C(=O)N1CCO | 40* | 1 | 6 | -1 | -1
O=C(NCc1ccccc1)C(=O)NCC(c1ccco1)N1CCN(c2ccccc2F)CC1 (centres undefined) | -5 | 11 | -6 | -2 | -4
O=C(Nc1nnc(C(F)(F)F)s1)c1ccc(Br)s1 | -18 | 19 | 35* | -6 | -10
CC(=O)N1CCN(c2ccc(S(=O)(=O)N3CCCCC3)cn2)CC1 | 3 | 1 | 38* | 8 | 0
C[C@@H]1CCCCCCCCC(=O)OCCN(C(=O)OC(C)(C)C)[C@H](C)CCCCCCCCC(=O)OCCN1C(=O)OC(C)(C)C | . | . | . | -10 | -2
CC(=O)Nc1ccc(NC(=O)CSCCc2ccccn2)cc1 | 34* | 0 | -10 | -12 | -1
O=C(Nc1ccc2c(c1)OCO2)c1cc(-c2ccccc2Cl)on1 | -33 | 0 | 37* | -12 | 0
CCc1ccc(NC(=O)N(Cc2cccnc2)Cc2ccco2)cc1 | 32* | 0 | -6 | -14 | -2
CCCC(=O)Nc1cccc(OCc2cc(=O)n3cccc(C)c3n2)c1 | 13 | 0 | . | . | .
CCOCCC(=O)Nc1ncc(S(=O)(=O)c2ccc([N+](=O)[O-])cc2)s1 | . | . | . | -2 | ?
Cc1cc2ccccc2n1CCNC(=O)COc1ccccc1 | -18 | 0 | 39* | -18 | -6
Oc1ccccc1N1CCN(Cc2ncc(-c3ccccc3)o2)CC1 | -35 | 1 | 57* | -15 | -3
SMILES | D2 PAM-1 | D2 ag-1 | D2 antag | D2 PAM-2 | D2 ag-2
CCOC(=O)C(=NCCCN(C)C)NNc1ccc(Br)cc1 | 2 | 0 | -1 | -11 | 5
Cc1ccc(NC(=O)c2ccc(OCc3c(C)noc3C)cc2)nc1 | -4 | -1 | 34* | 5 | 0
COC(=O)c1[nH]c2ccc(Cl)cc2c1NC(=O)Oc1ccccc1 | 5 | 0 | -14 | 68* | 8
N/C(=N\OC(=O)c1ccc(Cl)cc1)c1ccc(Cl)cc1 | 0 | 0 | -19 | 86* | ?
N#CC1=C(N)C(C#N)(C#N)[C@H](c2ccoc2)[C@H]2CN(Cc3ccccc3)CC=C12 | 3 | 31* | 1 | -17 | 1
CCc1nnc2c3ccccc3nc(Nc3ccc(F)c(Cl)c3)n12 | -4 | 0 | . | . | .
c1ccc(Cc2c[nH]c3ccccc23)cc1 | 6 | 0 | -6 | -3 | 6
O=C(CSc1nc(-c2ccccc2)nc2c1CCCC2)c1ccc(F)cc1 | 6 | 0 | . | . | .
CCc1ccc(S(=O)(=O)Nc2ccc(N3CCN(C)CC3)cc2)cc1 | -20 | 1 | 75* | -23 | 1
Cc1cc(C)c2oc(C(=O)Nc3nc4ccc(Cl)cc4s3)cc(=O)c2c1 | -2 | 1 | . | . | .
COc1ccccc1NC(=O)N1CC=C(c2c[nH]c3ccccc23)CC1 | -14 | 0 | . | . | .
COc1ccc2c(c1)CCc1c-2n[nH]c1C(=O)O | -3 | 0 | 31* | 2 | 1
COC(=O)c1ccccc1OCCN1CCCCCC1 | -34 | 3 | 39* | -17 | 1
Cc1ccc(Cn2c(C(=O)O)c(CNC3CCCCCC3)c3ccc(C)cc32)cc1 | 0 | -1 | . | . | .
CC1CCC(NC(=O)CSc2nncs2)CC1 (centres undefined) | -3 | 0 | 4 | 3 | -2
[N-]=C=C1C(=S)NC(=O)[C@H]([n+]2ccccc2)[C@H]1c1ccc(Cl)cc1 | 6 | 1 | -9 | -5 | 5
O=C(Nc1cc(C(F)(F)F)ccc1Cl)C1CCN(c2nnc(-n3cccc3)s2)CC1 | -18 | 0 | 62* | -22 | 0
COc1cc(NC(=O)c2noc3c2CC(C(C)(C)C)CC3)cc(OC)c1OC (centres undefined) | 23 | -1 | . | . | .
Cc1c(Cl)cccc1NC(=O)CSc1ncccc1C(=O)Oc1ccccc1Cl | -4 | 0 | . | . | .
O=C(CN(C(=O)c1csnn1)c1cccc(F)c1)NCc1ccc2c(c1)OCO2 | -18 | 0 | 42* | -4 | -1
O=c1c(Cl)nc2cc(Cl)ccc2n1CCNc1ncc(C(F)(F)F)cc1Cl | 47* | 0 | 1 | 18 | -2
Cc1ccc(C(C(=O)NC2CCCCC2)N(Cc2ccco2)C(=O)Cc2c[nH]c3ccccc23)o1 (centres undefined) | -5 | -1 | 36* | 0 | -4
Cc1cc(C(=O)COC(=O)/C=C/c2ccc(F)cc2)c(C)n1C | 5 | 0 | 2 | -14 | -1
